The values that follow come from PubChem BioAssay (NCI).

This is part of a sample that, as a whole, favours compounds with a hit. Of some 83,000 tested, about 20% had one in any assay.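 Testing used 96-well plates and a 48-hour single-concentration exposure. Example: -40 means 40% of the starting cells died.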 Unmarked numbers belong to inactive results. Calls of active or inactive are those of the source.

This assay relates to CCRF-CEM leukemia. Nature of the assay: NCI-60 one-dose screen, 48 h (100 = growth as untreated, 0 = no growth, -100 = all killed). Conditions: 10 µM unless noted. Here is the method:
Growth inhibition of the CCRF-CEM human tumor cell line is measured as a screen for anti-cancer activity. Cells are grown in 96 well plates and exposed to the test compound for 48 hours. Compounds are tested at a single concentration, which is 10^-5 M for most compounds. The reported endpoint is percent growth (GI% or GIPRCNT), where numbers from 0 - 100% represent growth inhibition, and numbers from -100% - 0 represent cell death. For example, a value of 40 represents 60% growth inhibition. A value of 0 means no net growth occurred over the course of the experiment. A value of -40 indicates 40% of cells at the beginning of the experiment died by the end of the experiment. A value of -100 means all cells are dead at the end of the experiment.
NCI-60 Human Tumor Cell Lines Screen was performed using the standard one-dose NCI protocol, which is described in more detail at https://dtp.cancer.gov/discovery_development/nci-60/default.htm.
Compounds with GIPRCNT values below 10 were considered active. Activity score was based on GIPRCNT using the following formula: […]
Score is 0 for GIPRCNT values of 100 or above, 50 for GIPRCNT values of 0, and 100 for GIPRCNT values of -100.
On to `CC(C)C[C@H](C(=O)N[C@H](C(N)=O)C(C)C)N1CC=CCN(OCc2ccccc2)S1(=O)=O`, for which the growth is 92.4% [2.5 µM]. Regarding `COc1ccc(Cn2c(Br)c3c(c2-c2cc(OC)c(OC)c(OC)c2)CCc2sc(NC(C)=O)nc2-3)cc1`, the growth was 16.9%.

As to `O=C(/C=C/c1ccc(Cl)cc1)c1ccc(Nc2nc(NCCO)nc(Nc3ccc(Cl)cc3)n2)cc1`, the growth is 47.2%. Next, `Nc1ccc(-c2ccc(-c3ccccc3N)c3[nH]c4ccccc4c23)cc1`: 13%. Consider `COc1cccc2c(=O)c3c(sc12)c(NCCCNCCO)nc1ccccc13`, for which the growth was 29.2%. Next, `O=C(Nc1ccc(Cl)cc1)c1cc2ccccc2cc1OP(=O)(O)O`: 18.2%. With `O=C(/C=C/c1cccc(Cl)c1)OCc1ccc2cc1OCC#C/C=C\C#CCO2`, the growth is 84%. Take `O=c1oc2ccc(I)cc2c(=O)n1-c1ccc(Br)cc1F`: the growth is 8.26% (active). Regarding `Cc1c(-c2csc(-n3nc(C(F)(F)F)cc3C(F)(F)F)n2)no[n+]1[O-]`, the growth is 95.7%.

Regarding `CCOC(=O)c1ccc(N=Cc2sc(=O)[nH]c2O)cc1`, the growth is 101%. Next, `COc1ccc(-c2nsc3c2NC(=O)CC3c2ccc3c(c2)OCCO3)cc1` (stereo not given): 14%; `COC(=O)C1=C(C)NC(C)=C(C(=O)OC)C(N2C(=O)CCC2=O)C1` (stereo not given): 35.3%; `O=C(Nc1ccc(N2CCNCC2)cn1)c1[nH]ncc1Nc1ncnc2sccc12`: 5.54% (active). For `COc1cc(/C=C2\CCC/C(=C\c3cc(CN4CCOCC4)c(O)c(OC)c3)C2=O)cc(CN2CCOCC2)c1O`, the growth was 14.8%. Turning to `COC(=O)/C(CCC=C(C)C)=C1\[C@@H](OC(C)=O)C[C@@]2(C)[C@H]1CC(=O)[C@H]1[C@@]3(C)CC[C@H](NCc4ccccc4)[C@@H](C)[C@@H]3CC[C@@]12C`, the growth was 76.4%. In the case of `CCN1C(=O)N(CC)C2C1NC(=S)N2/N=C/C=C/c1ccccc1OC` (stereo not given) it was 13.8%; in that of `CCC1=C[C@@H]2CN(C1)Cc1c([nH]c3ccccc13)[C@@](C(=O)OC)(c1cc3c(cc1OC)N(C)[C@H]1[C@@](O)(C(=O)OC)[C@H](OC(C)=O)[C@]4(CC)[C@@H]5C[C@@H]5CN5CC[C@]31[C@@H]54)C2`, 1.97% (active); in that of `O=c1oc2ccc(I)cc2c(=O)n1-c1ccc(I)cc1F`, 6.91% (active).

`CCn1c(Cc2ccccc2Nc2c(Cl)cccc2Cl)nnc1SCC(=O)NN1C(=O)/C(=C/c2cccc(OC)c2OC)SC1=S`: the growth is 96.6%.

`c1ccc(-c2ccc(-c3nc4ccccc4[nH]3)cc2)cc1`: the growth is 38.4%.

For the molecule `COc1ccc(N2C(=O)CC(c3cc(OC)c(OC)c(OC)c3)C3C2=NC(=O)N3C)cc1` (stereo not given), the growth was 109%. Next, `CN1C(=O)N(C)C2(c3ccccc3)n3c(s/c(=C\c4ccccc4)c3=O)=NNC12c1ccccc1` (stereo not given): 92.2%; `O=C(Nc1ccc(F)cc1F)c1cc(Br)ccc1O`: 10.6%; `COC(=O)[C@@H]1CCCN1C(=O)[C@H]1CCCN1C(=O)[C@@H](Cc1c[nH]c2ccccc12)NC(=S)Nc1cc(C(F)(F)F)cc(C(F)(F)F)c1`: 36.3%. Next, `COc1ccc(-c2cn[nH]c2-c2cc(OC)c(OC)c(OC)c2)cc1OCc1ccccc1`: 47%; `O=c1oc2ccc(-c3ccc(F)cc3F)cc2c(=O)n1-c1ccc(Cl)c(C(F)(F)F)c1`: 13.2%. With `COc1ccccc1CNC(=O)C1c2ccccc2C(=O)N(CC(C)C)C1c1cccs1` (stereo not given), the growth is 24%.

With `NC(CCc1nc2ccccc2c(=O)[nH]1)C(=O)O` (stereo not given), the growth was 103%. Next, `O=C1/C(=C/c2ccc(O)cc2)COc2ccc(O)c(O)c21`: 9.61% (active). Turning to `COc1ccc(C2=C(c3cccc(OC)c3)C(=O)c3ccc(C)nc3C2=O)cc1`, the growth was 19.1%. In the case of `COc1cc(CNC(=O)c2ccsc2Nc2ccnc(C(F)(F)F)c2)ccc1O` it was 83.7%; in that of `NNC(=O)CNC(=O)Nc1n[nH]c(=S)s1`, 93%. `Nc1ccc(-c2nc3cc(Oc4ccc(Oc5ccc6[nH]c(-c7ccc(N)cc7)nc6c5)cc4)ccc3[nH]2)cc1`: the growth was 100%.

As for `Nc1n[nH]c2ccc([C@@H]3Nc4ccc5[nH]ncc5c4[C@H]4[C@H]5CCC(C5)[C@H]43)cc12`, the growth was 17%. In the case of `Cc1sc2ncnc(Sc3nc4ccccc4[nH]3)c2c1C` it was -53.2% (active); in that of `COc1cc(/C=C/C(=O)c2ccc(Nc3nc(NCCO)nc(N4CCOCC4)n3)cc2)cc(OC)c1OC`, 3.64% (active). In the case of `O=c1oc2ccc(I)cc2c(=O)n1-c1ccc(Cl)cc1F` it was 7.77% (active); in that of `COc1ccccc1N1CCN(C(CNS(=O)(=O)c2ccc(Cl)cc2)c2cccnc2)CC1` (stereo not given), 55.5%.

On to `CCCCCCCCCCCCCCn1cc(C2=C(c3coc4ccc(OC)cc34)C(=O)NC2=O)c2ccccc21`, for which the growth is 101%. Turning to `O=Cc1cc2ccccc2nc1Nc1nccs1`, the growth was 46.7%.
